TCR act = T cell receptor activation. primary human leukocytes, anti-CD3, IL-2 HTRF, 48 h. Potency, µM (series often up to 9.22 µM), most hits filed as activators. 330,000 tested, under 10 active. AID 504894
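Activity was scored as IL-2 release from primary human leukocytes given only a TCR signal (a-CD3 beads) plus compound for 48 hr. Detection used a two-antibody HTRF format read at 665nm.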
TSHR antag = human thyrotropin receptor antagonism; TSHR-expressing cells, TSH-stimulated cAMP HTRF, 2 h; stronger effect = lower value; activity change, negative = inhibition, % at 11.5 µM; 330,000 tested, 0.2% active;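 active = activity change below a set negative limit, meaning inhibition stronger than a set level, cut at about -70% in these data; inconclusive = activity change between two set negative limits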
Target sequence (P16473 whole entry, looked up): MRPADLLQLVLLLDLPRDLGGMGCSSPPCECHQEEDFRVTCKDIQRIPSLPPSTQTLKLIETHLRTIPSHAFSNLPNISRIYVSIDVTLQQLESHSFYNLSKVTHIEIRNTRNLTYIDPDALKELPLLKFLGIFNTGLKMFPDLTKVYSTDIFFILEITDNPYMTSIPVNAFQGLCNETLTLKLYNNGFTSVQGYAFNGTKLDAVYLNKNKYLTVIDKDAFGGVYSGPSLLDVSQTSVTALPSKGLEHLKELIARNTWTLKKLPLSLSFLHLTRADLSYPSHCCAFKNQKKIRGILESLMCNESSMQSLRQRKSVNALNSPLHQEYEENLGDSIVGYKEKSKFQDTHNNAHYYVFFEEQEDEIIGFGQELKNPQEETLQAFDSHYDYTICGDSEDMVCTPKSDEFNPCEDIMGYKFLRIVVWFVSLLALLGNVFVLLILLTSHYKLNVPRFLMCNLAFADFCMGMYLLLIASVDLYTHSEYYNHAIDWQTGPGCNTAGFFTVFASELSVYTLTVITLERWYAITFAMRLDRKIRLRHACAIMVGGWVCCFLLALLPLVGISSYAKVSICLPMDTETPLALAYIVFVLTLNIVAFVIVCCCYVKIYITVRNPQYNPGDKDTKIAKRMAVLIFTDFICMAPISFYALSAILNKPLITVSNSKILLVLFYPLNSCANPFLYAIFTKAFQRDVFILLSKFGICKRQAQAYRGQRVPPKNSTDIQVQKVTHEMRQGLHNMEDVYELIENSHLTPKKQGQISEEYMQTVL
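Antagonism was scored as loss of TSH-driven cAMP in TSHR cells, stimulated with 4nM TSH (EC80) for 2 hours at 37 deg C and detected by homogeneous HTRF competition immunoassay.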
GLS inhibitor = inhibitors of human glutaminase (GLS); GLS enzymatic activity, qHTS titration; Potency, µM (titrated, usually from 45.5 µM), usual class: inhibitors; O94925; 410,000 tested, 0.21% active
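Assay buffer: 45 mM KH2PO4 pH 8.2, 0.02% Tween-20. hKGA acts on L-glutamine (1 mM solution added); product glutamate is reported by an oxidase/peroxidase Amplex Red coupling, with fluorescence taken at baseline and 30 min.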
p53 reactivation = restores transcriptional activity of mutant p53. H1299 p53-A138V BP100-luciferase reporter, luminescence, 24 h. AID 504706. Potency, µM (titrated, usually from 92.2 µM), most hits filed as activators. 320,000 tested, 0.063% active; note: nearly all actives have a fitted effect of over 45% in size
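p53-null H1299 cells stably carrying temperature-sensitive p53-A138V and a BP100-luciferase reporter were pinned with compounds (4-point, 1:5 series) and held 24 hrs at 37 deg C. Luminescence was read 10 min after detection reagent.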
N370S GC = inhibits or activates N370S mutant glucocerebrosidase; N370S GC spleen homogenate, 4MU-glucoside fluorescence; AID 2101; Potency, µM (titrated, usually from 59.4 µM), usual class: inhibitors; P04062; 330,000 tested, 0.092% active
BRCA1 expr act = increases BRCA1 expression; AID 624202; MCF7-BRCA1-FFLuc reporter, luminescence, 48 h; response scale: scaled: vehicle 0%, 10 µM genistein 100%; 380,000 tested, 1.1% active; Potency, µM (titrated, usually from 46.1 µM), usual class: activators; note: nearly all actives have a fitted effect of over 80% in size
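First, MCF7-BRCA1-FFLuc cells (2000/well) attach for 2 h; next, compounds are pin-added and incubated 48 h at 37 °C; finally, luciferase reagent is added and luminescence read after 15 min.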
Large screens that a line does not name were inactive. Shown are actives, neighbours in structure and some others; about 1.4% of the full set was active somewhere. Unless noted, calls come from the whole dose curve; as a rule, active = well fitted curve in the direction sought with a large enough effect; inconclusive = small, poorly fitted or top-dose-only effect, or another doubt; inactive = no such curve, though single readings can be large; an effect the other way counts as inactive or inconclusive.

Cc1cc(C(=O)N/N=C/c2ccc(O)c(O)c2O)c(C)n1-c1ccccc1	GLS inhibitor 16µM
COc1ccccc1N1CCN(C(=O)CCCN2C(=O)c3cccc4cccc(c34)C2=O)CC1	TSHR antag -72.2
O=C(N[C@H]1/C=C\[C@@H](O)CCCC1)OCc1ccccc1	p53 reactivation inconclusive, BRCA1 expr act 4.5µM (no result: N370S GC)
COc1cccc2cc(C(C)N(CCCN3CCOCC3)C(=S)Nc3ccc(C)c(C)c3)oc12 (stereo not drawn)	N370S GC inconclusive
C=CCOC(=O)N[C@@H](Cc1ccccc1)/C(C(=O)OC)=C(\C)NCc1ccccc1	none (no result: TCR act, TSHR antag, GLS inhibitor, p53 reactivation, BRCA1 expr act)
Cc1ccc(C)c(N2CCN(S(=O)(=O)c3ccc4[nH]c(=O)c(=O)[nH]c4c3)CC2)c1	p53 reactivation inconclusive, N370S GC 13µM
CCCC1CCc2c(sc(NC(=O)c3cccs3)c2C(N)=O)C1 (stereo not drawn)	BRCA1 expr act 11.2µM
CCOc1ccc(/C=C/c2nc(C#N)c(N3CCN(c4ccc(OC)cc4)CC3)o2)cc1	none (no result: TCR act, TSHR antag, p53 reactivation, N370S GC, BRCA1 expr act)
CCCCOc1ccc(S(=O)(=O)Nc2ccc(NC(C)=O)cc2)cc1	none
COc1ccccc1CNC(=O)Cc1ccc(OC)c(OC)c1	none
Cn1cc(C(=O)c2ccccc2)cc1-c1nc2ccccc2n1C	none
O=C(NCc1ccc2c(c1)OCO2)Nc1ccc(Cl)cc1	BRCA1 expr act 11µM
Cc1cc(/C=N/NC(=O)c2ccncc2)c(C)n1-c1ccccc1	p53 reactivation inconclusive, BRCA1 expr act 7.9µM
CC1=C(C(=O)OCC(Cl)(Cl)Cl)N2C(=O)C(NC(=O)Cc3ccccc3)C2SC1 (stereo not drawn)	TSHR antag -77
C[N+]1(C)CCC(OC(=O)CC(O)(c2ccccc2)C2CCCC2)C1 (stereo not drawn)	none (no result: TCR act, TSHR antag, p53 reactivation, N370S GC, BRCA1 expr act)
CCCCCOc1ccc(CSc2ncn[nH]2)cc1	p53 reactivation inconclusive, BRCA1 expr act 2.8µM
CC(=O)Nc1ccc(OCc2ccc3c(c2)OCO3)cc1	TSHR antag inconclusive, BRCA1 expr act 2.5µM
COC(=O)c1c(NC(=O)COC(=O)CCNS(=O)(=O)c2ccc(NC(C)=O)cc2)sc(C)c1C	N370S GC 8.9µM
COCCN=C1NN=C(c2ccc(C)c([N+](=O)[O-])c2)CS1	p53 reactivation inconclusive, BRCA1 expr act 3.2µM
O=C(NNc1ccccc1)OCc1ccccc1	BRCA1 expr act 11µM (no result: TCR act, TSHR antag, p53 reactivation, N370S GC)
CCN(CC)Cc1cc(O)c(CN(CC)CC)cc1O	GLS inhibitor 15.8µM
C/C(CCC(=O)OC[C@@H]1O[C@H](C#Cc2ccccc2)C=C[C@@H]1Oc1ccc(C)cc1)=N/OC[C@@H](C)[C@H](OCc1ccccc1)C(C)C	none (no result: TCR act, TSHR antag, GLS inhibitor, p53 reactivation, BRCA1 expr act)
COc1ccccc1N1CCN(C(=O)CN2C(=O)c3cccc4cccc(c34)C2=O)CC1	none
O=C(CC(=O)OCc1ccccc1)OCc1ccccc1	none (no result: TSHR antag, p53 reactivation, N370S GC)
NC1=NC(=O)/C(=C\c2ccc(-c3ccccc3[N+](=O)[O-])o2)S1	none (no result: TCR act, TSHR antag, GLS inhibitor, p53 reactivation, N370S GC)
Cc1ccc(C)c(N2CCN(S(=O)(=O)c3ccc4c(c3)NC(=O)CC(=O)N4)CC2)c1	N370S GC 14µM
CC(C)C[C@H](NC(=O)CNC(=O)[C@H](CCC(N)=O)NC(=O)[C@H](CC(C)C)NC(=O)[C@H](CC(C)C)NC(=O)[C@H](CCCNC(=N)N)NC(=O)[C@H](CCC(N)=O)NC(=O)[C@H](CC(C)C)NC(=O)[C@H](CCCNC(=N)N)NC(=O)[C@H](C)NC(=O)CNC(=O)[C@H](CCC(=O)O)NC(=O)[C@H](CCCNC(=N)N)NC(=O)[C@H](CC(C)C)NC(=O)[C@H](CCCNC(=N)N)NC(=O)[C@H](CO)NC(=O)[C@H](CC(C)C)NC(=O)[C@H](CCC(=O)O)NC(=O)[C@H](CO)NC(=O)[C@@H](NC(=O)[C@H](Cc1ccccc1)NC(=O)[C@@H](NC(=O)CNC(=O)[C@H](CC(=O)O)NC(=O)[C@H](CO)NC(=O)[C@@H](N)Cc1cnc[nH]1)[C@@H](C)O)[C@@H](C)O)C(=O)N[C@H](C(N)=O)C(C)C	none (no result: TCR act, TSHR antag, GLS inhibitor, p53 reactivation, BRCA1 expr act)
C[C@H]1Cc2c(COc3ccccc3)nc3c(c2CO1)CN(S(=O)(=O)c1ccc(Cl)c2nonc12)CC3	none (no result: TCR act, TSHR antag, GLS inhibitor, p53 reactivation, BRCA1 expr act)
Cc1ccc(NC(=O)CSc2nc3ncc(Br)cc3[nH]2)cc1C	TSHR antag -88
COc1ccc(/C=C2\SC(=S)N(C(C)C(=O)NC3C=CS(=O)(=O)C3)C2=O)cc1 (stereo not drawn)	N370S GC inconclusive
Cc1oc(-c2nc3ccccc3n2C)cc1C(=O)c1ccccc1	p53 reactivation 10µM, BRCA1 expr act inconclusive
CNc1ccc(/C=C2\C=Cc3ccccc32)cc1Cl	none (no result: TCR act, TSHR antag, GLS inhibitor, p53 reactivation, N370S GC)
Cc1nc2cnc(Oc3cccc(Cl)c3)nc2n(Cc2ccc(F)cc2)c1=O	none (no result: TCR act, TSHR antag, GLS inhibitor, p53 reactivation, BRCA1 expr act)
Cc1ccc(-c2nn(-c3ccccc3)cc2CO)o1	p53 reactivation inconclusive, BRCA1 expr act 3.55µM
COc1ccccc1CNC(=O)Cc1ccccc1	BRCA1 expr act 11µM
CCC[n+]1c(/C=C/c2c(OC)cc(OC)cc2OC)ccc2ccccc21	none (no result: TCR act, TSHR antag, GLS inhibitor, p53 reactivation, N370S GC)
Cc1ccc(NC(=O)CSc2nnc3c(n2)[nH]c2ccccc23)cc1	none

Assay outcomes from PubChem BioAssay.
